Assay results published in PMC13541613, “GHT-SELEX demonstrates unexpectedly high intrinsic sequence specificity and complex DNA binding of many human transcription factors”.

What follows are sequences tested against ZNF721 full-length (Homo sapiens, UniProt Q8TF20-2 1-923) (assay: HT-SELEX; 20 mM HEPES pH 7, 140 mM KCl, 5 mM NaCl, 1 mM K2HPO4, 2 mM MgSO4, 100 uM EGTA, ZnSO4, 0.1% Tween20; room temperature, 1 h; high values mean tight binding). Conditions: protein: ivt; tags: eGFP (N-terminal); dsDNA, one strand shown.
ZNF721 full-length, sequence (Q8TF20 other isoform, or with tags, fused parts or gaps): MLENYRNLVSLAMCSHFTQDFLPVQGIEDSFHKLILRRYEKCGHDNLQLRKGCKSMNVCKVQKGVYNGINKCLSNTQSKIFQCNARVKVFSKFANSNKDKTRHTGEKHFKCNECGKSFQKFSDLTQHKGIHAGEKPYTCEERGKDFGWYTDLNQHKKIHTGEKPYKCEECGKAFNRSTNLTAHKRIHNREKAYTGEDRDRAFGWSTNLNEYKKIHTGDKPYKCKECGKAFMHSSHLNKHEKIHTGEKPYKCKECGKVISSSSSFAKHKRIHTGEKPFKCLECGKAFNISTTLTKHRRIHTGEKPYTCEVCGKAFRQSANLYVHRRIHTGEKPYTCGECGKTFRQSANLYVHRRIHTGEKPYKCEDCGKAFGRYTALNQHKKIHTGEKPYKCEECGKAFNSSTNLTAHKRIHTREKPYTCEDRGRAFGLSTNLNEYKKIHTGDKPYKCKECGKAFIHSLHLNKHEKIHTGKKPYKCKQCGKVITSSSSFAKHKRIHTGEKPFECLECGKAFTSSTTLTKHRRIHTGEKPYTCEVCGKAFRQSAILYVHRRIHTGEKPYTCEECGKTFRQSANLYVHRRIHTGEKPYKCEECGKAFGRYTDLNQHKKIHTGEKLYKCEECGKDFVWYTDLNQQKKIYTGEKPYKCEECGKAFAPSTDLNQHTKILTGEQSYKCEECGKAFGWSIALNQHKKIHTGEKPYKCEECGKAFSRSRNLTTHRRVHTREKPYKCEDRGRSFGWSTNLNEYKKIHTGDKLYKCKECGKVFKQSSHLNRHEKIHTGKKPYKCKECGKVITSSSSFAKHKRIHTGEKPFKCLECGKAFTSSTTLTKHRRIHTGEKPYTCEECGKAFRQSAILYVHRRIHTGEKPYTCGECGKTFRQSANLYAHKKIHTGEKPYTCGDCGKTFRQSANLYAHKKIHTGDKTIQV
Outline: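 Tagged transcription factor, expressed in HEK293 lysate or cell-free extract as a full-length protein or DNA-binding-domain fragment, was held on beads. It bound a randomized 40-base DNA library during 1 h at room temperature in low-stringency HEPES/KCl buffer with Tween20. Eluted DNA went through successive PCR cycles and Illumina sequencing of ~3 million 60 bp reads per sample. A higher relative k-mer count in the selected reads denotes tighter binding.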
CCAAAAAACA was tested, and the binding signal was 0.16 relative 10-mer count. In the case of CGAAAAAAAG, the binding signal is reported as 0.159 relative 10-mer count. In the case of CGCCCCGCCC, the binding signal is reported as 0.139 relative 10-mer count. CTGCCCACCC showed a binding signal of 0.102 relative 10-mer count. With AGGTGGTGGG the binding signal was 0.113 relative 10-mer count. For CCCTCCCCGC, the binding signal was 0.139 relative 10-mer count. In the case of CCTACCCACC, the binding signal is reported as 0.124 relative 10-mer count. In the case of AAAGCTATCC, the binding signal is reported as 0.165 relative 10-mer count. AAACAGCGTA gave a binding signal of 0.378 relative 10-mer count. CATCCCCACC was tested, and the binding signal was 0.126 relative 10-mer count. For CCCCCCCACA, the binding signal was 0.124 relative 10-mer count. AAAGCAGCAT was tested, and the binding signal was 0.31 relative 10-mer count. Work on AGCCCACCCC yielded a binding signal of 0.12 relative 10-mer count. With ACCCCCCAAC the binding signal was 0.103 relative 10-mer count. For CCCTTCCCCC, the binding signal was 0.141 relative 10-mer count. Sequence GCCCACCCCA has a binding signal of 0.142 relative 10-mer count. CACCCCCGCC was tested, and the binding signal was 0.193 relative 10-mer count. GCAGCATACC gave a binding signal of 0.151 relative 10-mer count. AAAAAAAGCG gave a binding signal of 0.217 relative 10-mer count. In the case of CCCCCCAGCC, the binding signal is reported as 0.118 relative 10-mer count. Sequence CGCCCACCCA has a binding signal of 0.147 relative 10-mer count. Work on CCCCCCACGC yielded a binding signal of 0.139 relative 10-mer count. For ACCACCCCCA, the binding signal was 0.142 relative 10-mer count. CCGCCCCCCA showed a binding signal of 0.141 relative 10-mer count. Work on CGAAAAAAGC yielded a binding signal of 0.221 relative 10-mer count. ACAAAAAAAC gave a binding signal of 0.151 relative 10-mer count. With CCTCCCCCAC the binding signal was 0.216 relative 10-mer count. With CCCCCCTCAC the binding signal was 0.103 relative 10-mer count. ACCTCCCCAC showed a binding signal of 0.108 relative 10-mer count. With CCCCCGCCAC the binding signal was 0.176 relative 10-mer count. ACCCCCTCCC gave a binding signal of 0.158 relative 10-mer count. For CCCACCCAAC, the binding signal was 0.172 relative 10-mer count. Sequence AGGGCGGGGG has a binding signal of 0.14 relative 10-mer count. AAGCAGCATA showed a binding signal of 0.179 relative 10-mer count. Sequence GGCGGGGGGA has a binding signal of 0.126 relative 10-mer count. Sequence ACCCCACACC has a binding signal of 0.14 relative 10-mer count. CCCCACCGCC showed a binding signal of 0.28 relative 10-mer count. Work on CCCAAACCCC yielded a binding signal of 0.109 relative 10-mer count. With GCCCTCCCCC the binding signal was 0.163 relative 10-mer count. CCCCCACCGC showed a binding signal of 0.192 relative 10-mer count.
